Format in all cases: functional
The target in assay [1] is Solute carrier family 2, facilitated glucose transporter member 1 (Homo sapiens) (UniProt P11166). Description: ST_JUDE_LEISH: Cytotoxicity at 2uM final concentration against transgenic Leishmania Mexicana promastigotes LmGLUT1 that are glucose transport deficient and complemented with the human glucose transporter GLUT1. Activity is measured by DNA content using SYBR green in vitro.

Assay [2] deals with Hexose transporter 1 (Plasmodium falciparum) (UniProt O97467). Description: ST_JUDE_LEISH: Cytotoxicity at 2uM final concentration against transgenic Leishmania Mexicana promastigotes LmPfHT that are glucose transport deficient and complemented with the Plasmodium falciparum hexose transporter. Activity is measured by DNA content using SYBR green in vitro.
The target of assay [3] is Glucose transporter (Leishmania mexicana) (UniProt O61059). The assay is described as follows: ST_JUDE_LEISH: Cytotoxicity at 2uM final concentration against transgenic Leishmania Mexicana promastigotes LmGT2 that are glucose transport deficient and complemented with the L. Mexicana glucose transporter 2. Activity is measured by DNA content using SYBR green in vitro.

Drawing on ChEMBL document CHEMBL3433997, “St. Jude Leishmania screening dataset” (2016), this text covers inhibition for 35 molecules.

Chain of Solute carrier family 2, facilitated glucose transporter member 1 (Homo sapiens) (P11166 whole entry): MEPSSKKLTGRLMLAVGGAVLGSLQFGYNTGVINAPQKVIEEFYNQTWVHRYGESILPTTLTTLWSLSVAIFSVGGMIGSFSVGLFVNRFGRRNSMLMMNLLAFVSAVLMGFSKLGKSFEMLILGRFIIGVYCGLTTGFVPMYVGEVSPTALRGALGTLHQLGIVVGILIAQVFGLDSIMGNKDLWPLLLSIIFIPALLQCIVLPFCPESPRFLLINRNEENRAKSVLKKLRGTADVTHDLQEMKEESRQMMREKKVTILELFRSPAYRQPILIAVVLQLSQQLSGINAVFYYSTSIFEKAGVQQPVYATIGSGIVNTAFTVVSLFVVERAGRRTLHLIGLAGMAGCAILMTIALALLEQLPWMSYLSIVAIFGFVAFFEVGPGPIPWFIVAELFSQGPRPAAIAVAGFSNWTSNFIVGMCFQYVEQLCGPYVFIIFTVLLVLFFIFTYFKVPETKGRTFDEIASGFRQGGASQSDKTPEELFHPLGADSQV

Regarding `Cc1nc2ccc3ccc(CNc4ccc5c(c4)CN([C@@H](CCC(=O)O)C(=O)O)C5=O)cc3c2c(=O)[nH]1`, the inhibition (commonly the drop in the measured response relative to a control, in per cent) is 1.71% in assay [1], -0.99% in assay [2] and -1.52% in assay [3].
The like results for `C=CCn1c(=N)n(CC(O)c2ccc(Cl)c(Cl)c2)c2ccccc21` (stereo not given) were, in that order, 2.79%, 3.84% and 0.9%.
The like results for `CC(=O)OC[C@H]1O[C@@H](C#Cc2ccccc2)[C@H](OC(C)=O)[C@@H](OC(C)=O)[C@@H]1OC(C)=O` were, in that order, 1.22%, 2.07% and 0.66%.
Consider `N#Cc1ccc(CCNc2nccc(-c3cccc(CN4CCNCC4)c3)n2)cc1`, for which the inhibition in assay [1] was determined as 12.3%; in assay [2], 12.8%; in assay [3], 6.7%.
As to `O=C(Nc1cccc(C(F)(F)F)c1)c1cccc(S(=O)(=O)NC2CCCN(CC3CCCCC3)C2)c1` (stereo not given), the values for the inhibition in assay [1], in assay [2] and in assay [3] were 0.39%, 0.03% and 0.55%, respectively.
The like results for `c1ccc(COc2ccc(Nc3ncnc4cnc(-c5ccc(CN6CCCCC6)o5)cc34)cc2)cc1` were, in that order, 1.44%, 1.73% and 2.99%.
Regarding `CN(C)CCNCc1nc(-c2ccc3c(Nc4ccc(Oc5ccccc5)cc4)ccnc3c2)cs1`, the inhibition is -2.05% in assay [1], 1.8% in assay [2] and 5.9% in assay [3].
The like results for `CC(=O)Nc1nc(C(=O)Nc2cccc(-c3cccc(-c4nc5cc(F)ccc5[nH]4)c3)c2)cs1` were, in that order, 2.3%, 3.28% and 2.66%.
The like results for `Cc1ccc2c(c1)NCC21CCN(C[C@@H](O)C2CCN(c3ccnc(Cl)c3)CC2)CC1C` (stereo not given in full) were, in that order, 0.9%, 3.08% and 0.18%.
The like results for `CCC[C@@H]([C@@H](CC(C)C)C(=O)N[C@H](C(=O)Nc1nccs1)C(C)(C)SCCNC(=O)OCC)N(O)C=O` were, in that order, 2.68%, 4.73% and 3.58%.
Regarding `Cc1c(C)c2c(c(C)c1O)CC[C@](C)(C(=O)N1CCC(CCN3CCC(c4c[nH]c5ccccc45)CC3)CC1)O2`, the inhibition in assay [1] was 0.17%; in assay [2], -1.76%; in assay [3] it was -0.6%.
The like results for `c1cc(CN2CCN(CCN3CCOCC3)CC2)cc(-c2csc(-c3nc4ccccc4[nH]3)c2)c1` were, in that order, 5.51%, 5.16% and 4.63%.
Turning to `CCCc1ccccc1OCC(O)CN(C1CCCC1)C1CCCC1` (stereo not given), the inhibition in assay [1] came to 6.36%; in assay [2] it was 6.68%; in assay [3], 5.96%.
Consider `CCCCCCC(N)c1ccc(OCCCOc2ccc(C(N)CCCCCC)cc2)cc1` (stereo not given), for which the inhibition amounted to 107% in assay [1], 106% in assay [2] and 109% in assay [3].
The like results for `CN(C)CCCOc1ccc(CNCC(C)(C)c2nc(-c3ccc(Cl)c(O)c3)c(-c3ccncc3)[nH]2)cc1` were, in that order, 3.39%, 1.89% and 2.83%.
The like results for `CCOc1ccccc1C(=O)Nc1cccc(-c2nc3ncccn3c2C)c1` were, in that order, 2.41%, -0.3% and -0.34%.
Consider `CC1(C)CCC(C)(C)c2c1ccc(C1CCN(CCCCNC(=O)c3ccc(-c4ccc(Cl)cc4)cc3)CC1)c2O`, for which the inhibition in assay [1] is 2.14%; in assay [2] it was 1.66%; in assay [3], 0.11%.
The like results for `CC(C)(C)c1ccc(CN2CCCCC(NC(=O)c3cc(-c4ccccc4F)cs3)C2)cc1` (stereo not given) were, in that order, -1.83%, -0.56% and 0%.
The like results for `N#CCCn1nc(-c2ccc(Cl)cc2)c2c(c1=O)CCCC2` were, in that order, 0.21%, 1.16% and 1.01%.
The like results for `COc1cc(C(C)C)nc2ccc(NC(=O)c3ccc(C(=O)Nc4ccc5nc(C(C)C)cc(OC)c5c4)cc3)cc12` were, in that order, 6.44%, 5.94% and 3.76%.
For `COc1cc(CCNC(=O)Cc2ccc3ccccc3c2)ccc1OCc1ccccc1`, the inhibition turned out to be 1.9% in assay [1], 1.88% in assay [2] and 0.92% in assay [3].
With `N=c1cc(C=Cc2ccc(O)cc2)[nH]c2ccccc12`, the inhibition in assay [1] was 2.26%; in assay [2], 4.1%; in assay [3] it was 3.12%.
The like results for `Cc1ccccc1Cc1cccc(/N=C(\N)Nc2ccc(Cl)cc2)n1` were, in that order, 5.38%, 5.38% and 2.51%.
The like results for `COc1cccc(C(=O)Nc2ccc(Oc3ccc(Cl)cc3)cc2)c1` were, in that order, -1.17%, -0.22% and -1.01%.
The like results for `Cc1ccc2nc(C)n(C3CCN(C(=O)C4(c5ccccc5)CC4)CC3)c2c1` were, in that order, 5.47%, 6.02% and 5.27%.
In the case of `COc1cccc2cc(C(=O)N[C@@H](CC(C)C)C(=O)NC(/C=N/NC(=O)c3ccccc3)CCc3ccccc3)oc12` (stereo not given in full), the values for the inhibition in assay [1], in assay [2] and in assay [3] were -0.59%, 2.83% and 0.75%, respectively.
Regarding `Cc1cc2nc(-c3ccc(C(=O)NCc4ccc(Cl)c(Cl)c4)cc3)[nH]c2cc1C`, the inhibition in assay [1] was 4.77%; in assay [2] it was 4.64%; in assay [3], 2.9%.
The like results for `Cc1ccc(OCCCCONC(=O)c2ccccc2)cc1` were, in that order, 0.84%, -1.51% and -0.14%.
Regarding `COc1ccc(Cn2ccc3c4c(N)nc(N)nc4ccc32)cc1`, the inhibition in assay [1] was 97.9%; in assay [2] it was 89.3%; in assay [3], 90.1%.
The like results for `CCOc1ccc(C(C)NC(=O)Cc2ccccc2F)cc1OCC` (stereo not given) were, in that order, 3.49%, 2.75% and -0.15%.
The like results for `Cc1nc2nc(N)nc(N)c2c(C)c1Cc1ccc(O)cc1` were, in that order, -0.09%, -2.78% and 4.5%.
The like results for `CN1CCN(CC(=O)Nc2ccc(-c3ccc(-c4nc5ccccc5[nH]4)cc3)cc2)CC1` were, in that order, 8.17%, 6.39% and 9.57%.
Turning to `CCOc1ccc(C(C)NC(=O)c2cc(Cl)ccc2OC)cc1OCC` (stereo not given), the values for the inhibition in assay [1], in assay [2] and in assay [3] were -0.81%, 0.16% and -2.78%, respectively.
The like results for `NC1CCN(Cc2cccc(-c3cccc(-c4nc5ccccc5[nH]4)c3)c2)C1` (stereo not given) were, in that order, 2.17%, 3.31% and 1.15%.
Turning to `CN(C)CCn1c(=N)n(CC(O)c2ccc(Cl)c(Cl)c2)c2ccccc21` (stereo not given), the inhibition in assay [1] is 6.31%; in assay [2] it was 4.53%; in assay [3] it was 5.49%.
